# Tested on: Vero E6 infected with SARS-CoV-2
# Assay: morphology score (similarity to uninfected cells); higher = more like uninfected cells
# Conditions: 24 h
row,Compound,morphology score
1,CC[N+](C)(CC)CCC[n+]1c(-c2ccccc2)c2cc(N)ccc2c2ccc(N)cc21 [propidium-iodide] (10 µM),0.271
2,CC[C@]12C=CCN3CC[C@@]4(c5cc([C@@]6(C(=O)OC)C[C@@H]7C[C@@H](C(C)(F)F)CN(Cc8c6[nH]c6ccccc86)C7)c(OC)cc5N(C)[C@H]4[C@@](O)(C(=O)OC)[C@@H]1OC(C)=O)[C@@H]32 [Vinflunine Ditartrate] (10 µM),-0.12
3,CCOC(=O)c1cncn1[C@H](C)c1ccccc1 [etomidate] (10 µM),-0.0479
4,CC(/C=C/C(=O)NO)=C\[C@@H](C)C(=O)c1ccc(N(C)C)cc1 [trichostatin-a] (0.833333 µM),-0.0945
5,NNc1nncc2ccccc12 [hydralazine] (10 µM),-0.0789
6,NCCCC[C@H](N[C@@H](CCc1ccccc1)C(=O)O)C(=O)N1CCC[C@H]1C(=O)O [lisinopril] (10 µM),0.0957
7,NS(=O)(=O)c1cc2c(cc1Cl)NC(C1CC3C=CC1C3)NS2(=O)=O (centres undefined) [cyclothiazide] (10 µM),0.0121
8,O=C(Nc1c(-c2cccs2)nc2ccccn12)c1ccc(Cl)cc1 (10 µM),0.204
9,CCOC(=O)[C@H](CCc1ccccc1)N[C@@H](C)C(=O)N1Cc2cc(OC)c(OC)cc2C[C@H]1C(=O)O [moexipril] (10 µM),0.183
10,COC(=O)C[C@](O)(CCC(C)(C)O)C(=O)O[C@@H]1C(OC)=C[C@]23CCCN2CCc2cc4c(cc2[C@H]13)OCO4 [harringtonine] (10 µM),0.555
11,CC/C(=C(/CC)c1ccc(O)cc1)c1ccc(O)cc1 [diethylstilbestrol] (10 µM),-0.0992
12,CCOc1cc(C=O)ccc1O [ethyl-vanillin] (10 µM),0.19
13,Cc1cc(C)c2c(N)c(C(=O)NCc3ccc(Cl)cc3)sc2n1 (10 µM),0.0846
14,O=C(O[C@H]1CN2CCC1CC2)N(Cc1cc(F)c(F)c(F)c1)c1cccc(F)c1 [tarafenacin] (10 µM),0.371
15,O=[N+]([O-])c1cccc2c(Br)n[nH]c12 [3-bromo-7-nitroindazole] (10 µM),0.0979
16,c1cc2c(cc1C1CCCCC1)c1c3n2CCNC3CCC1 (centres undefined) [tetrindole] (0.833333 µM),-6.12e-06
17,CCCCCCN(CCCCCC)C(=O)Cc1c(-c2ccc(F)cc2)[nH]c2ccccc12 (10 µM),-0.0301

row,Compound,morphology score
1,C[C@@H](NC(=O)[C@@H](N)Cc1ccc(O)cc1)C(=O)NCC(=O)N(C)[C@@H](Cc1ccccc1)C(=O)N[C@H](CO)CC[S+](C)[O-] (some centres undefined) (10 µM),0.111
2,O=C(Cn1c(=O)sc2ccc(Cl)cc21)N1CCN(CCO)CC1 [tiaramide] (10 µM),0.00737
3,CCN(CC)CCNC(=O)c1cc(Br)c(N)cc1OC [bromopride] (10 µM),-0.115
4,CCOC(=O)CCNc1cc(N2CCc3ccccc3CC2)nc(-c2ccccn2)n1 (0.833333 µM),-0.0369
5,CCOc1ccn(-c2ccc(F)cc2)c(=O)c1C(=O)Nc1ccc(Oc2ccnc(N)c2Cl)c(F)c1 (10 µM),0.364
6,c1ccc(N2CCN(Cc3nc4ccccc4[nH]3)CC2)nc1 (10 µM),0.136
7,Oc1c(Cl)cc(Cl)c2cccnc12 [chloroxine] (10 µM),-0.0551
8,C#CCN[C@@H]1CCc2ccccc21 [rasagiline] (10 µM),0.0975
9,C[C@H]1NCc2cc(-c3ccc4c(=O)c(C(=O)O)cn(C5CC5)c4c3OC(F)F)ccc21 [garenoxacin] (10 µM),0.0451
10,COc1nccc(-c2c(-c3ccc(F)cc3)ncn2C2CCNCC2)n1 (10 µM),-0.0202
11,CC(C)Oc1ccc(-c2nc(-c3cccc4c3CC[C@@H]4NCCO)no2)cc1C#N [ozanimod] (0.833333 µM),0.262
12,C=C(C)[C@H]1CN[C@H](C(=O)O)[C@H]1CC(=O)O [kainic-acid] (10 µM),0.338
13,Clc1ccccc1CNC[C@H]1CC[C@H](CNCc2ccccc2Cl)CC1 (10 µM),0.523
14,Nc1ccc(C(=O)O)cc1 [potassium-p-aminobenzoate] (10 µM),-0.112
15,CCOC(=O)Nc1cc2c(c(N)n1)N=C(c1ccccc1)[C@H](C)N2 [mivobulin] (10 µM),-0.0939
16,c1ccc2c(c1)CCCc1cc(NCCN3CCOCC3)nnc1-2 (10 µM),-0.11
17,Cc1ccc(-c2nn(C(C)(C)CNC(=O)c3ncccc3C)c3ncnc(N)c23)cc1 [WEHI-345-analog] (0.833333 µM),-0.0639
